The list is not random: actives were taken first. Their share in the collection is about 6.3%.
tim23-1 inh: growth inhibitors of tim23-1 mutant yeast, primary screen, luminescence, uHTS; S. cerevisiae tim23-1 growth, BacTiter-Glo luminescence, 24 h; inhibition, % at 20 µM; actives 1.3% (n = 330,000); AID 463212, 2010;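 active means growth inhibition of the mutant yeast at or above 50%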;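 further: temperature-sensitive mutant grown at 25 °C; plate controls were DMSO-treated mutant yeast for no effect and medium wells lacking yeast for full effect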
MPTP inh: mitochondrial permeability transition pore inhibitors, primary screen, biochemical, isolated mouse mitochondria, absorbance; Ca2+ swelling absorbance, 30 min; inhibition, % at 10 µM; actives 1.4% (n = 360,000);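 active means inhibition of 50% or more, scaled per plate between neutral and stimulator controls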;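 further: 0% = DMSO wells given calcium and 100% = 1 mM EGTA wells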
Mdm2 MdmX PPI: inhibitors of human Mdm2-MdmX association, primary screen, cell-based, luminescence, split luciferase, SaOS-2, uHTS. SaOS-2 split-luciferase Mdm2/MdmX complementation. inhibition, % at 8 µM. actives 3% (n = 330,000). AID 485346, 2010;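 active means inhibition of at least 50% at 8 µM in the primary screen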
tim10-1 inh: growth inhibitors of tim10-1 mutant yeast, primary screen, luminescence, uHTS; S. cerevisiae tim10-1 ts strain growth, BacTiter-Glo, 24 h; inhibition, % at 20 µM; actives 2.2% (n = 330,000); AID 463190, 2010;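 active means inhibition of at least 40%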;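 further: mutant grown at 25 °C; 0% = DMSO wells with yeast and 100% = wells holding no yeast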
TIM10 inh: growth inhibitors of isogenic TIM10 control yeast, primary screen, counter-screen for tim10-1 yeast inhibitor project, luminescence, uHTS; S. cerevisiae TIM10 strain growth, BacTiter-Glo luminescence, 24 h; inhibition, % at 10 µM; actives 1.4% (n = 330,000);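 active means inhibition of 40% or more at the single tested concentration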;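 further: wild-type TIM10 isogenic control strain grown at permissive 25 °C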
MPTP counter: fluorescence retest of MPTP screen hits in isolated mitochondria, single concentration | shares compounds with MPTP inh | actives 78% (n = 5,000) | membrane potential, Rhodamine 123 fluorescence | AID 624504, 2012 | inhibition, % at 10 µM; in the data active means inhibition above about 22%;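 further: 0% = DMSO vehicle and 100% = positive control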
MPTP swell DR: mitochondrial permeability transition pore inhibitors, dose response, biochemical, absorbance, uHTS hits; IC50, µM; isolated mitochondria swelling; shares compounds with MPTP inh; actives 58% (n = 780); in the data active means IC50 below about 20 µM
MPTP cs DR: fluorescent counter-screen in isolated mitochondria, dose response, counter-screen for MPTP inhibitor project, biochemical, fluorescence, uHTS hits. shares compounds with MPTP inh. isolated mitochondria counterscreen, fluorescence read-out. IC50, µM. actives 49% (n = 780); in the data active means IC50 below about 80 µM
An asterisk follows results filed as active; i = inactive; . = not tested or not shown.

SMILES	tim23-1 inh	MPTP inh	Mdm2 MdmX PPI	tim10-1 inh	TIM10 inh	MPTP counter	others
CC(NC(=S)Nc1ccc(OC(F)F)cc1OC(F)F)C(C)(C)C (configuration not stated)	29	86*	11	33	29	91*
CC1=CC(C)(C)N2C(=O)C3(N=C(N)NC(Nc4ccccc4)=N3)c3cc(C)cc1c32 (configuration not stated)	2	88*	19	-1	0	-12	MPTP swell DR=9.3*;MPTP cs DR=>80
O=C(Nc1ccncc1)Nc1ccc(F)c(Cl)c1	6	92*	34	-11	-11	107*
COc1ccc(OC)c(-c2cc(C3CCN(c4cc(Cl)nc(N)n4)CC3)[nH]n2)c1	26	24	-19	25	30	.
FC(F)(F)Oc1ccc(NC(=S)Nc2ccccc2N2CCOCC2)cc1	45	90*	18	34	29	81*
COc1ccc2nc(N3C(=O)/C(=C/c4ccc(Cl)cc4)NC3=S)sc2c1	.	95*	.	.	.	3
CCCC(=O)NC(=S)Nc1ccccc1N1CCOCC1	28	10	-17	34	22	.
COc1ccc(CNC(=O)COC(=O)c2c(NC(C)=O)sc(C)c2C)cc1OC	.	1	.	.	.	.
COc1ccc(N=c2cc(-c3ccc(O)cc3)oc3ccccc23)cc1	47	68*	-2	40	31	73*
CCCNC(=O)C1(C)CCN(C(=O)c2ccc(C)c(F)c2)C1 (configuration not stated)	.	-1	.	.	.	.
N#Cc1c(C(F)(F)F)cc(-c2cccc(Cl)c2)[nH]c1=O	34	94*	-17	7	5	89*
O=[N+]([O-])c1ccc(N/N=C/c2cccc(O)c2O)c(S(=O)(=O)N2CCOCC2)c1	5	20	22	12	7	.
Cc1ccc(-c2csc(NC(=O)CSc3nc(C)cs3)n2)cc1	20	70*	-23	34	29	56*
Cc1cccc(Nc2nc(-c3c(C)nc4ccccn34)cs2)c1	32	86*	36	29	23	76*
CCN(CC)CCN(C(=O)c1ccc2c(c1)OCCO2)c1nc2cc3c(cc2s1)OCO3	11	-1	2	24	15	.
OC(c1cccc(Cl)c1)c1nccc2ccccc12 (configuration not stated)	12	-2	10	3	-4	.
CCC1=NN(C(=O)c2cccc(Br)c2)C(O)(c2ccc(Br)cc2)C1 (configuration not stated)	43	84*	42	39	31	89*
CC1CCCN(C(=O)C2CCCN(S(=O)(=O)c3cccc4nsnc34)C2)C1 (configuration not stated)	14	0	2	6	9	.
Cc1ccc(NC(=O)c2cccs2)cc1S(=O)(=O)Nc1cccc(Cl)c1	49	60*	27	36	30	68*
COc1cc(CCN(C(=O)c2cc3ccccc3[nH]2)C(c2ccccn2)c2nc3ccccc3[nH]2)cc(OC)c1 (configuration not stated)	.	-2	.	.	.	.
O=C(NCC(F)(F)F)C1C(=O)Nc2ccccc2C(=O)N1C1CCCC1 (configuration not stated)	.	0	.	.	.	.
COc1cccc(CN2CCC2(C)C(=O)Nc2cccc(NS(C)(=O)=O)c2)c1OC (configuration not stated)	.	0	.	.	.	.
CCCCNC(=O)C1(C)CCC(=O)N1c1cc(C(C)(C)C)nn1C (configuration not stated)	.	-2	.	.	.	.
CN1CCN(NC(=O)Nc2cc(Cl)cc(Cl)c2)CC1	20	90*	20	19	9	91*
Cc1ccc(S(=O)(=O)N(CC(=O)Nc2ccc(Cl)c([N+](=O)[O-])c2)C2CCCCC2)cc1	19	91*	39	20	5	81*
SMILES	tim23-1 inh	MPTP inh	Mdm2 MdmX PPI	tim10-1 inh	TIM10 inh	MPTP counter	others
COc1ccc(C(=O)NNc2ccccc2)cc1	13	-1	-8	-16	-3	.
CC(C)CNc1ncnc2c1ncn2[C@H]1CN(CCc2ccccc2)C[C@@H](CO)O1	.	3	.	.	.	.
COC(=O)c1c(NC(=O)COC(=O)c2ccccc2O)sc2c1CCCCC2	-3	2	30	14	-3	.
CC1(C(=O)NS(=O)(=O)c2ccccc2)CCN1C(=O)COc1ccc(Cl)cc1 (configuration not stated)	.	0	.	.	.	.
CSc1ccccc1OC1CCN(Cc2ccccc2)CC1	3	54*	10	24	-1	0	MPTP swell DR=i;MPTP cs DR=63*
O=C(NCCc1ccc(F)cc1)NC12CC3CC(CC(C3)C1)C2	49	0	-103	33	25	.
CCNC(=O)NC(=O)c1csc([N+](=O)[O-])c1	12	3	-2	11	6	.
CCc1nnc(NC(=O)Nc2ccc(OC)cc2)s1	-3	-2	16	0	-8	.
O=C(OCc1ccccc1)N1CCC2CC1c1ccc(N3CCNCC3)cc12 (configuration not stated)	.	0	.	.	.	.
CCN(CC)CC(=O)Nc1ccc2c(c1)Nc1ccccc1CC2	-61	84*	24	1	-9	-4	MPTP swell DR=10*;MPTP cs DR=66*
CCN(C(=O)c1ccc(C(C)(C)C)cc1)c1nnc(Cn2nnc3ccccc32)s1	33	105*	46	35	17	92*
CC1=C(C(=O)N(C(C)C)C(C)C)CC(CC(=O)NCc2cccc3ccccc23)C(=O)N1Cc1ccc(C(C)(C)C)cc1 (configuration not stated)	.	-1	.	.	.	.
CC1(C(=O)O)CCCN(C(=O)c2ccc3c(c2)C(C)(C)CCC3(C)C)C1 (configuration not stated)	.	0	.	.	.	.
Cc1cccc(OCCCCNCc2ccccc2)c1	-22	59*	-2	-18	-36	0	MPTP swell DR=6.8*;MPTP cs DR=>80
O=C(Nc1ccccc1F)c1ccc2sc([C@@H]3O[C@H](CO)[C@H](O)[C@H](O)[C@H]3O)nc2c1	.	-1	.	.	.	.
COCCOc1ccc(C(F)(F)F)cc1NC(=O)c1ccccc1	17	15	-4	16	14	.
C/C(=N\OC(=O)Nc1ccc(Cl)cc1)c1ncc(C(F)(F)F)cc1N1CCOCC1	11	99*	-43	13	13	94*
OC(c1ccccc1)(c1ccccc1)C1CCN(CCCOc2ccc3c(c2)CCCC3)CC1	.	8	.	.	.	.
O=[N+]([O-])c1ccc(N2CCN(Cc3ccccc3)CC2)c2c1no[n+]2[O-]	.	98*	.	.	.	12

Source: PubChem (Sanford-Burnham Center for Chemical Genomics)
